Laboratory results: paper PMC5540273 (PLoS ONE, 2017)

Tested on: T1, ASK1
T1 construct: gene MAP3K5
Conditions: concentration: 1 μM, replicates: in singlicate; n = 1
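Note: KINOMEscan kinase panel screen.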

Row | SMILES | %Inh [%]
1 | CCC(=O)c1c(-c2ccccc2)c2cc(Cl)ccc2c(=O)n1Cc1cc(S(C)(=O)=O)n(CC(F)F)n1 | 0
2 | CCC(=O)c1c(-c2ccccc2)c2cc(Cl)ccc2c(=O)n1Cc1cc(S(C)(=O)=O)n(CC(N)=O)n1 | 0
3 | O=C(Nc1ccc2c(c1)OCO2)NC1CCN(c2ccnc(NCc3ccc(F)cc3)n2)CC1 [GSK1379859] | 0
4 | Cn1c(=O)c(F)c(Nc2ccc(I)cc2F)c2c(=O)n(OC[C@H](O)CO)cnc21 | 0
5 | Nc1nccc2scc(-c3ccc4c(c3)CCN4C(=O)Cc3ccccc3)c12 [GSK2576924] | 6
6 | C[C@@H]1CC[C@H](C(=O)NC2CCCCC2)CN1c1cc(-c2ccc3c(N)n[nH]c3c2)nc(N)n1 [GSK2291363] | 9
7 | O=C(NCCNc1ccnc(Nc2ccc(F)cc2)n1)Nc1ccc2c(c1)OCO2 [GSK1379882] | 14
8 | CCS(=O)c1ccc(-c2coc3ccc(-c4nnc(C)o4)cc23)cc1 (stereo not shown) | 0
9 | Cc1cccc(-c2cc(-c3c[nH]nc3-c3ccccn3)ccn2)c1 [GW679395] | 5
10 | CN1C(=O)C(Nc2ccccc2)=C(c2ccccc2)C1=O [SB-300079] | 0
11 | COc1cccc(-n2cnc3c(N)ncnc32)c1 [SKF-97416] | 4
12 | COc1ccc(CNC(=O)NC2CCN(c3ccnc(Nc4ccc(F)cc4)n3)C2)cc1 (stereo not shown) [GSK1379706] | 11
13 | Nc1n[nH]c2nnc(-c3ccccc3)c(-c3ccccc3)c12 [GW554060] | 0
14 | Cc1nnc(-c2ccc3ncn(-c4ccc(S(C)=O)cc4)c3c2)o1 (stereo not shown) | 0
15 | CCn1c(-c2nonc2N)nc2ccccc21 [SB-693162/GW549034] | 16
16 | O=C(Nc1n[nH]c2cc(-c3ccccc3F)ccc12)C1CC1 [SB-733371] | 0
17 | CC(C)(C)c1ccc(C(=O)Nc2cn3cc(-c4ccccc4)ccc3n2)cc1 | 40
18 | Nc1ncnc2c1ncn2-c1cccc2ccccc12 [SKF-97184] | 0
19 | CCCC(=O)Nc1n[nH]c2ncc(-c3cccc4ccccc34)cc12 [SB-642057] | 9

Row | SMILES | %Inh [%]
20 | Cc1cccc(-c2nc(Nc3ccc4c(cnn4C)c3)c3ccccc3n2)n1 [GW876731] | 0
21 | COC(=O)c1c(-c2ccccc2)c2cc(Br)ccc2c(=O)n1Cc1ccc(NC(=O)CCC(=O)O)cc1 | 2
22 | O=C1NC(=O)C(c2ccccc2)=C1Nc1cccc(O)c1 [SB-390534] | 0
23 | CCCNC(=O)Nc1ccc(Oc2ncnc3ccn(C)c23)cc1 | 0
24 | COc1cc2nccc(Nc3cccc(Oc4ccccc4)c3)c2cc1OC.Cl [GW284543] | 0
25 | COc1cc2ncn(-c3cc(OCCCc4ccccc4)c(C(N)=O)s3)c2cc1OC [GSK205189] | 0
26 | CCn1c(-c2ccoc2)nc2cnccc21 [SB-733887] | 23
27 | COc1ccc(-c2coc3ccc(-c4nnc(SCc5cccc(C#N)c5)o4)cc23)cc1 | 9
28 | COC(=O)c1c(-c2ccccc2)c2cc(C)ccc2c(=O)n1Cc1ccccc1 | 0
29 | CCc1nc(-c2cccc(C)c2)c(-c2ccncc2)s1 | 0
30 | Cc1ccc(Oc2ccc(Nc3ncnc4cc[nH]c34)cc2C)cn1 | 0
31 | COc1cccc(C2=C(N(C)c3ccccc3)C(=O)NC2=O)c1 [SB-334865] | 18
32 | COc1ccc(-n2cnc3c(N)ncnc32)cc1 [SKF-97236] | 0
33 | Cc1c(Cn2c(C)nn3c(=O)cc(N4CCO[C@H](C)C4)nc23)cccc1C(F)(F)F [GSK2373690] | 11
34 | COc1cc(Nc2nccc(N3CCC(NC(=O)C(C)c4ccc(Cl)cc4)C3)n2)cc(OC)c1OC (stereo not shown) [GSK1379757] | 0
35 | COc1cc2ncn(-c3cc(OCc4ccc(S(C)(=O)=O)cc4)c(C(N)=O)s3)c2cc1OC [GW869979] | 18
36 | Cc1nnc(-c2ccc(C)c(-c3ccc(C(=O)O)cc3)c2)o1 [GW608005] | 0
37 | COc1ccc(-c2cc3c(C)nc(N)nc3n([C@H]3CC[C@H](O)CC3)c2=O)cn1 | 6
